# Measurements taken from PubChem BioAssay AID588477 (NMMLSC, 2011).
# Unmarked numbers belong to inactive results. Calls of active or inactive are those of the source.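 The calls were made as follows: active = valid curve fit with half-effect dose at most 10 µM and total binding change across doses of 30 points or more; inactive = the rest.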
# System: Rho wt
# Test: inhibitors of Bodipy-GTP binding across eight GTPases, SAR follow-up, selectivity assay for Cdc42 probe extension project, biochemical, round 1 SAR, Mg buffer, multiplex flow cytometry (AID 588477)
# Details: GST-GTPase beads; series mostly up to 100 µM; percent response (remaining binding): at the top concentration
Compound,percent response (remaining binding) [%],outcome
NS(=O)(=O)c1ccc(N2N=C(c3ccccc3)CC2c2ccccc2)cc1 (stereo not drawn),95.8,
COc1ccc(C2CC(c3ccccc3)=NN2c2ccc(S(N)(=O)=O)cc2)cc1 (stereo not drawn),92.8,
O=C(C#Cc1ccccc1)c1cccc([N+](=O)[O-])c1,,inactive
